{
  "source": "ChEMBL document CHEMBL3988442",
  "about": "“University of Dundee, Small-Polar-MMV Screening Library” (2021)",
  "note": "The whole screen tested about 48,000 compounds, of which about 13,000 (27%) showed an effect of 50% or more. The list shows a part of the results.",
  "data": [
    {"test_system": "Wolbachia pipientis", "assay": "Anti-Wolbachia Cell-Based Screen", "assay_type": "functional", "parameters": "scale not given: in the data most compounds retested in dose-response had high values", "conditions": "5 µM", "units": {"Percent Effect": "%"}, "values": [
      {"compound": "Cc1nc(N2CCC3(CCCN(CCO)C3=O)C2)c2sccc2n1", "note": "(configuration not stated)", "Percent Effect": -11.1},
      {"compound": "CC(C)C(C#N)N1CCN(Cc2nccn2CC(F)(F)F)CC1", "note": "(configuration not stated)", "Percent Effect": -1.445},
      {"compound": "C(=C\\c1ccc(CN2CCCC2)cn1)/c1ccccc1", "Percent Effect": -4.188},
      {"compound": "CCn1nc(C)c(CN(CCCOC)Cc2ccccn2)c1C.O=C(O)CC(O)(CC(=O)O)C(=O)O", "Percent Effect": 71.01},
      {"compound": "CCn1ncc2c1CN(C(=O)c1cc(C)oc1C)CC2COC.O=C(O)C(F)(F)F", "note": "(configuration not stated)", "Percent Effect": -2.484},
      {"compound": "COc1ccccc1-n1cc(C(=O)NCCCn2ccnn2)cn1", "Percent Effect": 105.8},
      {"compound": "Cc1cc(CN[C@@H](Cc2ccccc2)C(N)=O)c(C)s1", "Percent Effect": -7.626},
      {"compound": "CCc1c(C)nc2cc(C3CCN(Cc4cccnc4)C3)nn2c1O", "note": "(configuration not stated)", "Percent Effect": 85.92},
      {"compound": "COc1ccccc1CN1C[C@@H](F)[C@@H](OCc2nc3ncccc3[nH]2)C1", "Percent Effect": -5.339},
      {"compound": "CCc1nc(CN2CCCN(CC(=O)Nc3cccnc3)CC2)no1", "Percent Effect": 22.91},
      {"compound": "CCC1=NC2(CCC(C(=O)Nc3ccc(C)nc3)CC2)C(=O)N1C", "note": "(configuration not stated)", "Percent Effect": 107.3},
      {"compound": "CC(C)C(=O)N1CCOC[C@H](Oc2ccc(C(F)(F)F)cc2)C1", "Percent Effect": -12.72},
      {"compound": "CCCN(C(=O)c1csnn1)C1CCCN(Cc2ccccc2)C1", "note": "(configuration not stated)", "Percent Effect": 2.292},
      {"compound": "Cc1nc2c(C(=O)N[C@H]3C[C@H]4CN(C)CCN4C3)cccc2[nH]1", "Percent Effect": 8.866},
      {"compound": "CS(=O)(=O)c1ccc(-c2cc(O)cc(CCC3CCCCN3)c2)cc1", "note": "(configuration not stated)", "Percent Effect": -20.81},
      {"compound": "O=C1NC2(CCN(CCc3ccccc3)CC2)CC1c1ccccc1", "note": "(configuration not stated)", "Percent Effect": -3.919},
      {"compound": "CNC(=O)NCC(CO)Cc1cccc(OC(F)(F)F)c1", "note": "(configuration not stated)", "Percent Effect": 137.5},
      {"compound": "Fc1cccc(CNCC2Cn3nncc3CO2)c1", "note": "(configuration not stated)", "Percent Effect": -13.19},
      {"compound": "Cn1ccc2cc(CC3COCCN(C(=O)c4ccccn4)C3)ccc21", "note": "(configuration not stated)", "Percent Effect": 118.8},
      {"compound": "COC(=O)NCCCC(=O)NC1(c2cccc(Cl)c2)CC1", "Percent Effect": -10.63},
      {"compound": "Clc1ccc(C2(NCc3noc(C4CC4)n3)CCCC2)cc1", "Percent Effect": 6.408},
      {"compound": "O=C(COc1ccccc1C(F)(F)F)NCCNC(=O)c1ccccc1", "Percent Effect": -6.371},
      {"compound": "CC(O)CN1CCN(C(=O)c2ccc(CN(C)C)cc2)CC1", "note": "(configuration not stated)", "Percent Effect": 105.8},
      {"compound": "Cn1nccc1CNC(=O)CCn1nc(C(F)(F)F)c(Cl)c1C1CC1", "Percent Effect": 93.44},
      {"compound": "CCCc1cc(C(=O)NC2CCCCNC2=O)[nH]n1", "note": "(configuration not stated)", "Percent Effect": -7.069},
      {"compound": "Cc1nc2c(c(=O)n1C)CCN(Cc1cc3ccccc3[nH]1)CC2", "Percent Effect": -25.51},
      {"compound": "COCc1ccc(CNC(=O)CN2CCc3ccccc32)cc1", "Percent Effect": -11.7},
      {"compound": "CC(=O)CC(C)(C)NC(=O)CCN(C)Cc1ccc(Cl)s1", "Percent Effect": 13.53},
      {"compound": "CSCC(=O)N1CCOC(c2nc(C(C)C)n[nH]2)C1", "note": "(configuration not stated)", "Percent Effect": 117.1},
      {"compound": "COc1ccc(F)c(CN2CCCC(c3cc(O)nc(C)n3)C2)c1", "note": "(configuration not stated)", "Percent Effect": 108.4},
      {"compound": "Cc1nc(N2CCOCC2)nc2c1CCN(C(=O)NC1CCCC1)CC2", "Percent Effect": 25.82},
      {"compound": "COc1ccc(C(=O)N2CC[C@@H]3[C@H](CC2)N(C)CCS3(=O)=O)cc1.O=C(O)C(F)(F)F", "Percent Effect": 3.653},
      {"compound": "CCc1csc(C2CCCN(C(=O)c3ccco3)C2)n1", "note": "(configuration not stated)", "Percent Effect": 94.24},
      {"compound": "N#Cc1ccc(C(=O)N2CCOC[C@H](Oc3cnccn3)C2)cc1", "Percent Effect": -4.484},
      {"compound": "Cn1ccnc1-c1ccc(NC[C@H]2CCc3ccccc3O2)nn1", "Percent Effect": 2.045},
      {"compound": "Cc1nc(CN(C)C2CCN(CC3CCCCC3)C2)no1", "note": "(configuration not stated)", "Percent Effect": 12.52},
      {"compound": "Cc1c(NC(=O)C(C)N(C)C)c(=O)n(-c2ccccc2)n1C", "note": "(configuration not stated)", "Percent Effect": 117.4},
      {"compound": "CCn1cnnc1C1CCN(C(=O)c2cc(C)n(CC)c2C)CC1", "Percent Effect": 80.75},
      {"compound": "CCc1nc(CN2CCCN(C(=O)C3CCOC3)CC2)cs1", "note": "(configuration not stated)", "Percent Effect": 3.952},
      {"compound": "CCN(CC)C(=O)N1CCN(C2=NCC(C)S2)CC1", "note": "(configuration not stated)", "Percent Effect": -3.513},
      {"compound": "CCC(=O)N1CCN(C(=O)Nc2cccc(F)c2)[C@H]2CS(=O)(=O)C[C@H]21", "Percent Effect": 4.618},
      {"compound": "CCOc1ccc(C#N)cc1NCC(=O)Nc1cc(C)no1", "Percent Effect": 4.952},
      {"compound": "Cc1nc(C)c(C(=O)NCC(c2ccccc2Cl)N2CCOCC2)s1", "note": "(configuration not stated)", "Percent Effect": 6.115},
      {"compound": "CN1CCN(C(=O)CCCc2ccccn2)c2ccc(F)cc21", "Percent Effect": -53.44},
      {"compound": "CCC(C)Nc1ccc(-c2nc(-c3cccc(OC)c3OC)no2)cn1", "note": "(configuration not stated)", "Percent Effect": 24.9},
      {"compound": "Cc1cccc2c(CCNC(=O)[C@H](N)c3ccccc3)c[nH]c12", "Percent Effect": -3.898},
      {"compound": "CCC(NC(=O)Cn1ccc(=O)n(C)c1=O)c1ccccc1OC", "note": "(configuration not stated)", "Percent Effect": 2.411},
      {"compound": "CCC(CC)NC(=O)c1cncc(Br)c1", "Percent Effect": 15.73},
      {"compound": "O=C1CCCN1Cc1ncn2c1CN(C(=O)NC1CCCCC1)CCC2", "Percent Effect": 133.6},
      {"compound": "N#Cc1cccc(CN2CC3(CCCCN3c3cccnc3)CC2=O)c1.O=C(O)C(F)(F)F", "note": "(configuration not stated)", "Percent Effect": 9.304},
      {"compound": "Cc1cc2nc(CO[C@H]3CN(C)C[C@H]3F)[nH]c2cc1C", "Percent Effect": -14.61},
      {"compound": "CC(C)c1nc2c(n1C)CCN(CCCc1nc3ccccc3o1)C2", "Percent Effect": -2.699}
    ]}
  ]
}
